SUMO1-SIM PPI: modulators of human SUMO1-mediated protein-protein interactions; P63165; SUMO1 binding to a labelled peptide, TR-FRET, 1 h; inhibition, % at 20 µM; hit rate 0.33% among 360,000; AID 602429; in the data active = inhibition above about 37%
Target sequence (P63165 whole entry, looked up): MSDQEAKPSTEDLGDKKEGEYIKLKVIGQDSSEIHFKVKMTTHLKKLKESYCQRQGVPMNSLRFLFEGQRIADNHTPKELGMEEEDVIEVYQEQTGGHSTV
Neddylation inh: blocks human cullin neddylation. TR-FRET cullin neddylation, biochemical. inhibition, % at 25 µM. AID 651699. hit rate 0.58% among 360,000. P61081+Q13564; in the data active = inhibition above about 36%
ATG4B inh: ATG4B (human) cysteine protease inhibition | ATG4B cleavage of LC3-PLA2, NBD-HPC fluorescence, 1 h | inhibition, % at 8.33 µM | hit rate 0.51% among 340,000; in the data active = inhibition above about 40%
Target sequence (Q9Y4P1 whole entry, looked up): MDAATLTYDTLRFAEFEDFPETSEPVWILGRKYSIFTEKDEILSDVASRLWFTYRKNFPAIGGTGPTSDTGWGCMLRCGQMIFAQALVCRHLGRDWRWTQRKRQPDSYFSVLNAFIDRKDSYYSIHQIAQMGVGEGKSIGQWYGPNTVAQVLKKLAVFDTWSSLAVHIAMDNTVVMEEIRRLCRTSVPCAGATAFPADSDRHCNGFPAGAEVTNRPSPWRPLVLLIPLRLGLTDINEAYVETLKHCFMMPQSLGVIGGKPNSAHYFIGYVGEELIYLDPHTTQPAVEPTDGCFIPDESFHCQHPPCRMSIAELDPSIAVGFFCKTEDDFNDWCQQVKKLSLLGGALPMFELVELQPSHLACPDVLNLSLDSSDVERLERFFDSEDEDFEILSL
Rin1 Abl inh: inhibitors of human Rin1-Abl protein interaction; hit rate 0.4% among 360,000; P00519+Q13671; inhibition, % at 7.35 µM; TR-FRET Rin1/Abl binding, biochemical; in the data active = inhibition above about 5%, passing the limit was not always enough
Rin1 Abl conf: Rin1-Abl interaction inhibition confirmation; shares compounds with Rin1 Abl inh; TR-FRET Rin1-Abl binding, purified proteins; inhibition, % at 7.35 µM; hit rate 49% among 1,300
GFP quench: GFP fluorescence interference artifact | inhibitors/quenchers counterscreen | AID 602125 | inhibition, % at 6.75 µM | shares compounds with Rin1 Abl inh | hit rate 8.5% among 1,300;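 note: ABL1-eGFP fusion protein alone without its partner RIN1-SBP; 0% = protein with vehicle and 100% = wells lacking protein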
GFP quench dose: GFP fluorescence interference dose response | 230 tested, under 10 active | AID 602182 | shares compounds with Rin1 Abl inh | IC50, µM | GFP fluorescence interference/quenching counterscreen; call rule not given here;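 note: ABL1-eGFP fusion protein alone without its RIN1 binding partner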
* hit, by the source's call; / = no result given. A selection: hits, their analogues and other compounds. The true share with any hit is near 1.7%. Cut-off read from the data, not from the text of the source, unless noted: active = inhibition above about 6.5%; inactive = the rest.

SMILES	SUMO1-SIM PPI	Neddylation inh	ATG4B inh	Rin1 Abl inh	Rin1 Abl conf	GFP quench	others
O=C1CCCC(O)=C1N=Nc1ccc(C(=O)O)cc1	23	-34	-4	6.7*	2	3
O=C(Nc1ccc2c(c1)OCO2)c1ccc[n+]([O-])c1	1	3	-3	5.0*	2	-2
CCCCCCn1c(C(C)O)nc2ccccc21 (centres undefined)	1	3	-14	21*	1	-1
Cc1ccc(NC(=O)CN2CCCCCC2)c(Br)c1	2	1	5	10*	-3	-1
CCOC1CCCc2oc(-c3ccc(N(C)C)cc3)c(C(=O)OC)c21 (centres undefined)	-7	/	/	/	/	/
Cc1[nH][nH]c(=O)c1C(c1c(C)[nH][nH]c1=O)c1cn(Cc2cccc3ccccc23)c2ccccc12	4	-2	-10	19*	6.5*	3
COc1cc(CN2C[C@@H](CO)O[C@@H](n3cnc4c(NCc5ccc(F)cc5)ncnc43)C2)cc(OC)c1OC	-5	-1	/	11*	6.5*	-3
Nc1nc2ccccc2n1S(=O)(=O)c1ccc(Cl)cc1	-1	-19	/	3	/	/
NC(=O)C1CC2(C1)CC(C(N)=O)C2 (centres undefined)	0	1	-14	2	/	/
CC(=O)NCC1(c2ccccc2)CCN(CCCC(=O)c2ccc(F)cc2)CC1	5	-2	/	14*	15*	-1
COc1cc(/C=N/NC(=O)CSc2ccccn2)ccc1OC(C)C	-10	-13	2	17*	26*	1	GFP quench dose=>68
COc1cc(/C=C(\C(=O)O)c2ccc(S(=O)(=O)N3CCCC3)s2)cc(OC)c1	1	-4	-7	3	/	/
NC(=O)c1cccc(-c2ccnc3c2CC(C(=O)Nc2cccc(Oc4ccccc4)c2)O3)c1 (centres undefined)	8	-9	/	1	/	/
CC(C)Oc1cccc(NC(=O)C2(C)CCCN2C(=O)C(C)C)c1 (centres undefined)	3	-1	/	2	/	/
C[C@H](CO)N1C[C@H](C)[C@@H](CN(C)S(=O)(=O)c2ccc(-n3cccn3)cc2)OCc2cnnn2CCCC1=O	1	-11	/	-2	/	/
CC(C)C[C@H](NC(=O)CC[C@H]1O[C@@H](n2ccc(=O)[nH]c2=O)[C@H](O)[C@@H]1O)C(=O)O	-6	0	/	5	/	/
Cc1ccc(C(=O)c2nc(C(=O)NCCO)nc3ccccc23)cc1	-25	-48	4	0	/	/
Cc1ccc(S(=O)(=O)N2CCN(C(=O)C(O)c3ccccc3)CC2)cc1 (centres undefined)	4	3	/	/	/	/
O=c1c2ccccc2nc(/C=C/c2ccccc2)n1CCc1ccccc1	-2	7	4	1	/	/
COC(=O)C1=C(C)N(C)C(=O)NC1c1cc2c(cc1[N+](=O)[O-])OCO2 (centres undefined)	8	/	-5	15*	11*	2
O=C(NCc1ccc(Cl)c(Cl)c1)c1cc(C2CCCCN2C(=O)c2cccs2)on1 (centres undefined)	4	-1	/	-4	/	/
CCOc1ccc2c(ccc(/C=C/c3cc(C)c4cccnc4c3O)[n+]2C)c1	-67	-8	31	40*	56*	59*
Cc1nc2ccc(NC(=O)N3CCCCC3)cc2nc1C	-3	/	3	-4	/	/
Cc1[nH]c(=O)[nH]c1C(=O)CCCCC(=O)O	2	0	-8	89*	98*	0	GFP quench dose=>68
CCOC(=O)Cc1cc(=O)n2[nH]c(C)c(-c3ccc(Cl)cc3)c2n1	0	/	4	-1	/	/
SMILES	SUMO1-SIM PPI	Neddylation inh	ATG4B inh	Rin1 Abl inh	Rin1 Abl conf	GFP quench	others
CCCCOc1ccc(C(=O)N2CCN(CC(=O)Nc3ccc(C)cc3)CC2)cc1OC	2	11	-6	8.6*	11*	-1
COc1ccc(-c2noc(CCCCC(=O)N3CCN(c4cc(C)ccc4C)CC3)n2)cc1	3	6	-2	-1	/	/
CC(C)Oc1cccc(C(=O)C2CCCN(Cc3cnc(N4CCCC4)s3)C2)c1 (centres undefined)	0	-4	15	-4	/	/
CCCn1c2ccccc2c2nnc(SCc3[nH]c(=O)[nH]c3C(=O)CCCCC(=O)OCC)nc21	-4	-22	2	52*	56*	0	GFP quench dose=>68
C[C@H](CO)N1C[C@H](C)[C@@H](CN(C)Cc2ccc(-c3ccccc3)cc2)Oc2c(NS(=O)(=O)c3ccccc3)cccc2C1=O	1	-14	-14	14*	9.6*	0
O=C(CSc1ccccn1)NC1CCCc2c1cnn2-c1ccccc1F (centres undefined)	1	17	/	-1	/	/
CCCCCCCCCc1conc1C(=O)/C=C/c1ccco1	12	7	/	/	/	/
CCN(CC)c1ccc(N=Cc2ccc(N(CC)CC)cc2O)cc1	-15	-14	4	11*	0	-2
COC(=O)c1cc(NC(=O)c2c(-c3c(Cl)cccc3Cl)noc2C)ccc1N1CCOCC1	-3	13	-6	4	/	/
COC(=O)C1=C[C@@H](C(=O)OC)[C@@H]2C3=C(C(=O)C2(C)C)[C@H](c2ccccc2)[C@@H]2C(=O)N(C)C(=O)[C@@H]2[C@@H]3C1	-7	-11	-4	19*	17*	-1
CCOC(=O)C1=C(COC(=O)/C=C/c2ccc(OC)cc2)NC(=O)NC1C (centres undefined)	-23	-8	0	3	/	/
CC[C@]12c3[nH]c4cc(-c5ccco5)ccc4c3CCN1C(=O)[C@@H](CC(=O)NCC13CC4CC(CC(C4)C1)C3)C[C@@H]2C(=O)N1CCN(C(=O)c2ccco2)CC1	2	/	-1	-1	/	/
CC(=O)Nc1ccc(CNc2nc(NCC3CC3)nc3ccsc23)cc1	1	6	/	7.2*	5	-1
OCCNc1ncnc2c1ncn2[C@H]1CN(Cc2ccc(Cl)cc2)C[C@@H](CO)O1	1	-4	/	7.2*	5	0
O=C(Nc1nnc([C@@H]2C[C@H](O)[C@@H](CO)O2)s1)c1cccc(Cl)c1	-3	2	/	0	/	/
CCc1nn(CCCC(=O)NC2CCCCC2C)c(=O)c2cc3occc3n12 (centres undefined)	-2	2	/	-4	/	/
O=C(NC1CCCCC1)c1cccnc1C(=O)O	4	-6	4	5.9*	2	0
O=C1Nc2ccccc2C1=Nc1ccccc1-c1ccccc1	-20	15	-9	1	/	/
CCCNC(=O)C1(C)CCCN(C(=O)c2ccc(F)cc2Cl)C1 (centres undefined)	0	1	/	-1	/	/
CCN1C(=O)c2cccc3c(S(=O)(=O)NCCc4c[nH]c5ccccc45)ccc1c23	-17	22	-25	-1	/	/
CC(C)c1ccc(NC(=O)CSc2nnc(CN3CCOCC3)n2C)cc1	2	6	0	18*	26*	1	GFP quench dose=>67
